Data reported in PubChem BioAssay (NCATS).
Where “and” joins values, the source holds several entries; their conditions need not be identical. Equal values may be shown once. Inconclusive results are not listed. Where a call stands in place of a potency, no number is given. The source holds several records for some structures; these can differ, active in one and inactive in another. Calls of active or inactive are those of the source. Calls follow the shape of the dose curve; as a rule, active = well fitted inhibition curve with a large enough effect; inconclusive = small, poorly fitted or top-dose-only effect; inactive = flat fitted curve, though single readings scatter.

Key:
Experiment in all cases: qHTS profiling for inhibitors of Plasmodium falciparum proliferation (AID 504749); also: nearly all actives have a fitted effect of over 60% in size
Settings in all cases: P. falciparum in erythrocytes, SYBR Green DNA, 72 h; series mostly up to 28.7 µM
CP260 = tested on: CP260
Procedure, shortened: (§1)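 Fluorescence of SYBR Green-bound parasite DNA, read at 485/535 nm, served as the growth measure. Infected erythrocytes were cultured with compound 72 h; artemisinin (0.29 uM) and DMSO wells defined the normalization range.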

CP262 = tested on: CP262
Procedure, shortened: as §1

CP265 = tested on: CP265
Procedure, shortened: as §1

CP266 = tested on: CP266
Procedure, shortened: as §1

CP268 = tested on: CP268
Procedure, shortened: as §1

CP269 = tested on: CP269
Procedure, shortened: as §1

CP286 = tested on: CP286
Procedure, shortened: as §1

CP291 = tested on: CP291
Procedure, shortened: as §1

CP297 = tested on: CP297
Procedure, shortened: as §1

CP305 = tested on: CP305
Procedure, shortened: as §1

CP315 = tested on: CP315
Procedure, shortened: as §1

CP325 = tested on: CP325
Procedure, shortened: as §1

CP329 = tested on: CP329
Procedure, shortened: as §1

CP335 = tested on: CP335
Procedure, shortened: as §1

DFO2036 = tested on: DFO2036
Procedure, shortened: as §1

DIV14 = tested on: DIV14
Procedure, shortened: as §1

DIV17 = tested on: DIV17
Procedure, shortened: as §1

DIV30 = tested on: DIV30
Procedure, shortened: as §1

Dd2 = tested on: Dd2
Procedure, shortened: as §1

ECU = tested on: ECU
Procedure, shortened: as §1
Potency is read from the fitted curve at half-maximal effect.

SMILES	Potency (CP260)	Potency (CP262)	Potency (CP265)	Potency (CP266)	Potency (CP268)	Potency (CP269)	Potency (CP286)	Potency (CP291)	Potency (CP297)	Potency (CP305)	Potency (CP315)	Potency (CP325)	Potency (CP329)	Potency (CP335)	Potency (DFO2036)	Potency (DIV14)	Potency (DIV17)	Potency (DIV30)	Potency (Dd2)	Potency (ECU)
C#CC(C)(O)CC (stereo unspecified)	inactive	inactive	inactive	inactive	inactive	inactive	inactive	inactive	inactive	inactive	inactive	inactive	inactive	inactive	inactive	inactive	inactive	inactive	inactive	inactive
O=Cc1ccco1	inactive	inactive	inactive	inactive	inactive	inactive	inactive	inactive	inactive	inactive	inactive	inactive	inactive	inactive	inactive	inactive	inactive	inactive	inactive	inactive
CC(C)(O)C1C2OC(=O)C1C1(O)CC3OC34C(=O)OC2C14C (stereo unspecified)	inactive	inactive	inactive	inactive	inactive	inactive	inactive	inactive	inactive	inactive	inactive	inactive	inactive	inactive	inactive	inactive	inactive	inactive	inactive	inactive
CNC(=O)OCC[N+](C)(C)C	inactive	inactive	inactive	inactive	inactive	inactive	inactive	inactive	inactive	inactive	inactive	inactive	inactive	inactive	inactive	inactive	inactive	inactive	inactive	inactive
CC(N)Cc1ccc(O)cc1 (stereo unspecified)	inactive	inactive	inactive	inactive	inactive	inactive	inactive	inactive	inactive	inactive	inactive	inactive	inactive	inactive	inactive	inactive	inactive	inactive	inactive	inactive
O=S(=O)(O)c1cc(O)ccc1O	inactive	inactive	inactive	inactive	inactive	inactive	inactive	inactive	inactive	inactive	inactive	inactive	inactive	inactive	inactive	inactive	inactive	inactive	inactive	inactive
C[C@H]1CC[C@@H]2[C@@H](C)[C@H]3[C@H](C[C@H]4[C@@H]5CC=C6CC(O[C@@H]7O[C@H](CO)[C@H](O)[C@H](O[C@@H]8O[C@H](CO)[C@@H](O)[C@H](O)[C@H]8O)[C@H]7O[C@H]7O[C@@H](C)[C@H](O)[C@@H](O)[C@H]7O)CC[C@]6(C)[C@H]5CC[C@]34C)N2C1 (stereo partly specified)	inactive	inactive	inactive	inactive	inactive	inactive	inactive	inactive	inactive	inactive	inactive	inactive	inactive	inactive	inactive	inactive	inactive	inactive	inactive	inactive
COc1ccc(OC)c(C(O)C(C)N)c1 (stereo unspecified)	inactive	inactive	inactive	inactive	inactive	inactive	inactive	inactive	inactive	inactive	inactive	inactive	inactive	inactive	inactive	inactive	inactive	inactive	inactive	inactive
CCCC(C)(COC(N)=O)COC(=O)NC1CC1 (stereo unspecified)	inactive	inactive	inactive	inactive	inactive	inactive	inactive	inactive	inactive	inactive	inactive	inactive	inactive	inactive	inactive	inactive	inactive	inactive	inactive	inactive
CCCCCl	inactive	inactive	inactive	inactive	inactive	inactive	inactive	inactive	inactive	inactive	inactive	inactive	inactive	inactive	inactive	inactive	inactive	inactive	inactive	inactive
O=P(O)(O)C(Cl)(Cl)P(=O)(O)O	inactive	inactive	inactive	–	inactive	inactive	inactive	inactive	inactive	inactive	inactive	inactive	inactive	inactive	inactive	inactive	inactive	inactive	inactive	inactive
N#CN	inactive	inactive	inactive	inactive	inactive	inactive	inactive	inactive	inactive	inactive	inactive	inactive	inactive	inactive	inactive	inactive	inactive	–	inactive	inactive
O=C1CC[C@@]2(O)C3Cc4ccc(O)c5c4C2(CCN3CC2CC2)[C@H]1O5 (stereo partly specified)	inactive	inactive	inactive	inactive	inactive	inactive	inactive	inactive	inactive	inactive	inactive	inactive	inactive	–	inactive	inactive	inactive	inactive	inactive	inactive
[O]=[Cr](=[O])([OH])[O][Cr](=[O])(=[O])[OH]	11.2 µM (active)	inactive	inactive	inactive	inactive	inactive	inactive	inactive	inactive	inactive	inactive	inactive	inactive	inactive	inactive	inactive	inactive	inactive	inactive	inactive
COCC(C)N(C(=O)CCl)c1c(C)csc1C (stereo unspecified)	inactive	inactive	inactive	inactive	inactive	inactive	inactive	inactive	–	inactive	inactive	inactive	inactive	inactive	inactive	inactive	inactive	–	inactive	inactive
O=C/C=C/c1ccccc1	inactive	inactive	inactive	inactive	inactive	inactive	inactive	inactive	inactive	inactive	inactive	inactive	inactive	–	inactive	inactive	inactive	inactive	inactive	inactive
O=C(CCl)c1ccc(Oc2ccc(C(=O)CCl)cc2)cc1	inactive	inactive	inactive	–	inactive	inactive	inactive	inactive	inactive	inactive	inactive	inactive	inactive	inactive	inactive	inactive	inactive	inactive	inactive	inactive
O=c1[nH]cc(N(CCCl)CCCl)c(=O)[nH]1	inactive	inactive	inactive	inactive	inactive	inactive	inactive	inactive	inactive	inactive	inactive	–	inactive	inactive	inactive	inactive	inactive	inactive	inactive	inactive
CNC1(c2ccccc2Cl)CCCCC1=O (stereo unspecified)	inactive	inactive	inactive	inactive	inactive	inactive	inactive	inactive	inactive	inactive	inactive	inactive	inactive	inactive	inactive	9.53 µM (active) and inactive	13.5 µM (active)	inactive	–	inactive
c1csc(C2(N3CCCCC3)CCCCC2)c1	inactive	inactive	inactive	inactive	inactive	inactive	inactive	inactive	inactive	inactive	inactive	inactive	inactive	inactive	inactive	–	inactive	inactive	–	inactive
Oc1cc(Cl)c(Cl)cc1Cl	inactive	inactive	inactive	inactive	inactive	inactive	inactive	inactive	inactive	inactive	inactive	inactive	inactive	inactive	inactive	–	–	inactive	inactive	inactive
CC(C)(C)c1cc(O)ccc1O	6.31 µM (active)	12 µM (active) and inactive	11.2 µM (active) and 12.6 µM (active)	inactive	–	13.5 µM (active)	3.98 µM (active)	15.1 µM (active)	12 µM (active)	13.5 µM (active)	inactive	–	inactive	5.36 µM (active)	8.91 µM (active)	6.01 µM (active) and 12 µM (active)	5.36 µM (active)	9.53 µM (active)	4.47 µM (active)	7.94 µM (active)
Cc1sc2ccccc2c1CC1=NCCN1	inactive	inactive	inactive	inactive	inactive	inactive	–	inactive	–	inactive	inactive	inactive	inactive	inactive	inactive	–	–	inactive	inactive	inactive
CCCC(C)C1(CC)C(=O)NC(=O)NC1=O (stereo unspecified)	inactive	inactive	inactive	inactive	inactive	inactive	inactive	inactive	inactive	inactive	inactive	inactive	inactive	inactive	inactive	inactive	inactive	inactive	inactive	inactive
O[C@H]1[C@H]2[C@H](O)CCCN2C[C@H]1O	inactive	inactive	inactive	inactive	inactive	inactive	inactive	inactive	inactive	inactive	inactive	inactive	inactive	inactive	inactive	inactive	inactive	inactive	inactive	inactive
O=[N+]([O-])c1ccccc1	inactive	inactive	inactive	inactive	inactive	inactive	inactive	inactive	inactive	inactive	inactive	inactive	inactive	–	inactive	inactive	inactive	inactive	inactive	inactive
O=C1CCCCC1CN1CCCCC1 (stereo unspecified)	inactive	inactive	inactive	inactive	inactive	inactive	inactive	inactive	inactive	inactive	inactive	inactive	inactive	inactive	inactive	inactive	inactive	inactive	inactive	inactive
CCNC(C)Cc1cccc(C(F)(F)F)c1 (stereo unspecified)	inactive	inactive	inactive	inactive	inactive	inactive	inactive	inactive	inactive	inactive	inactive	inactive	inactive	–	inactive	inactive	inactive	inactive	inactive	–
Cn1sc(Cl)cc1=O	inactive	inactive	inactive	inactive	inactive	inactive	inactive	inactive	inactive	inactive	inactive	inactive	inactive	inactive	inactive	inactive	inactive	inactive	inactive	inactive
CCCC(=O)OC(C(Cl)(Cl)Cl)P(=O)(OC)OC (stereo unspecified)	inactive	inactive	inactive	inactive	inactive	inactive	inactive	inactive	inactive	inactive	–	–	inactive	inactive	inactive	inactive	inactive	inactive	inactive	inactive
